In the test the target is AMP-activated protein kinase, AMPK (Homo sapiens) (UniProt P54646+O43741+P54619+Q9UGJ0+Q9Y478+Q13131+Q9UGI9). Briefly: AMP-dependent Kinase enzyme assay. An in vitro enzyme assay that detects ADP turnover that is directly proportional to AMPK activity. This uses naive AMPK that is activated during the assay with MK-8722. It counts as functional. The conditions noted are these: 30 µM. More on the design: scale not given: direction of the effect not stated beside the values.
Consider `Cc1cc(-n2cccn2)ccc1CN1CCOCC(CN(C)C)C1` (stereo not given), for which the Percent Effect is -0.486%.
On to `CCNC(=O)[C@@H]1C[C@@H](N)CN1C(=O)c1[nH]c2ccccc2c1CC`, for which the Percent Effect was 13.5%.
`CC(C)Cn1cc(NC(=O)c2cccc(N(C)C)c2)cn1`: the Percent Effect came out at 1.9%.
For the molecule `Cc1nncn1CCN1C(=O)CC2(CCCC2)CC1=O`, the Percent Effect came to 9.66%.
For `Cc1ccnc2c1NC(=O)CN2C(=O)CCc1cccs1` the value was -0.535%; for `CN(C)Cc1cnn(-c2ccccc2C(=O)NCCC2CCCN2C)c1` (stereo not given), 5.44%; for `CCS(=O)(=O)Nc1ccc2[nH]c(C3CCC3)nc2c1`, -4.1%.
In the case of `CCCn1nnnc1COC(=O)C1COc2ccc(Cl)cc2C1` (stereo not given) it was 19.7%; in that of `O=C(Cc1nc(-c2ccncc2)n[nH]1)NCCCN1CCOCC1`, -0.0149%; in that of `Cc1cnn(C2CN(c3nc(-c4ccncc4)nc4c3CCC4)C2)c1`, 4.55%.
For `CC(C)c1cc(C2CCN(C(=O)Cn3nc4ccccc4n3)CC2)[nH]n1` the value was 13.1%; for `CC(C)(C)c1noc(CCCC(=O)N2CCNC(=O)CC2)n1`, -2.76%.
Turning to `CC(=O)N1CCN(CCNC(=O)NC(C)Cn2ccnc2)CC1` (stereo not given), the Percent Effect was -2.62%.
For `O=C1OCCN1Cc1nc(C2(c3ccc(F)cc3)CCOC2)no1` (stereo not given) the value was 8.23%; for `CC(C)(C)c1noc(CCCC(=O)N2CCNC(=O)C2)n1`, -8.74%.
In the case of `COc1ccc(-c2cc3nc(CCNC(=O)CN(C)C)nn3cn2)cc1` it was 15%; in that of `O=C(Cc1c(F)cccc1Cl)Nc1cc(N2CCCC2)ncn1`, 4.4%; in that of `CCS(=O)(=O)NCC(=O)NC1(C)CCc2ccccc2C1` (stereo not given), -3.96%.
`CN(C)C(C(=O)N1CCC(c2ncc[nH]2)CC1)c1ccc2c(c1)OCO2` (stereo not given): the Percent Effect was found to be 1.17%.
In the case of `O=C(Cc1cccnc1)N1CCCC(c2cc(C(F)(F)F)[nH]n2)C1` (stereo not given) it was 2.17%; in that of `Cc1cc(C)n(CCCN(C)c2cc(C3CC3)ncn2)n1`, 6.65%; in that of `Cc1cc(NC(=O)N2CCN(c3cccs3)CC2)ccc1C(N)=O`, 6.86%.
For `COc1ncc(NCc2cccc(C#N)c2)cc1C(N)=O`, the Percent Effect stood at 8.6%.
For `COCCn1ccnc1C1CCN(C(=O)CSc2nnc(C)s2)CC1` the value was 7.22%; for `CCc1oc(C(=O)N[C@@H]2c3ccccc3C[C@@H]2O)cc1C`, -3%; for `CN(Cc1ccncc1)c1cncc(Br)c1`, 3.2%.
In the case of `CN1CC2(CCN(CCCOCc3ccccc3)CC2)OC1=O` it was 2.54%; in that of `O=C(Cc1ccc(Cl)cc1)N[C@@H]1CCC[C@@H](O)[C@@H]1O`, 22.5%.
Turning to `NC(=O)C(NC1CCN(CC2CCCCC2)CC1)c1ccc(F)cc1` (stereo not given), the Percent Effect was -4.02%.
For `CCCN(CCC)C(=O)c1cnn(C)c1C` the value was 3.84%; for `O=C(NCCc1ccccn1)N1CCOC(c2ccccc2Cl)C1` (stereo not given), -1.2%; for `COCC(C)NC(=O)N1CCN(S(C)(=O)=O)CC1` (stereo not given), 11.4%.
In the case of `O=C(CCCN1CCCCC1)NC(C(=O)O)c1ccc(Cl)cc1` (stereo not given), the Percent Effect was 6.04%.
Regarding `Cc1cc(=O)n2nc(Oc3ccc(Cl)c(C)c3)sc2n1`, the Percent Effect is -6.95%.
In the case of `CN1CCN([C@H]2CCN(C(=O)c3nn(C)cc3Cl)C[C@H]2CCCO)CC1` it was 4.08%; in that of `CC(C)OCCS(=O)(=O)N1CCN(Cc2ccco2)CC1`, -2.52%; in that of `CN1CC(c2n[nH]c(=O)n2-c2cccc(Cl)c2)CC1=O` (stereo not given), -12.1%.
In the case of `CN(Cc1csc(-c2cccs2)n1)Cc1cccnc1N` it was 3.93%.
In the case of `CC(C)N1CC(c2ccnc(Nc3nccs3)n2)C1` it was 13.4%; in that of `O=C(CN1CCC(c2nnc(C(F)(F)F)o2)CC1)Nc1cccc(Cl)c1`, -5.71%.
